About 79,000 compounds went through this panel and 15% of them were active in at least one assay; those are over-represented in the sample as a whole. Activity calls are given as the source filed them. No stated cut-off is given here; in the data, active means growth inhibition above about 70%; inactive means the rest.
Key:
[1] = NCI Yeast Anticancer Drug Screen. Data for the rad50 strain (AID 155);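 further: 0% = growth of vehicle-only cultures of the same strain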; conditions: S. cerevisiae rad50 strain growth inhibition; at 50.0 µM; active compounds read high
Method in brief: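 Genetically altered yeast (DNA repair pathway); compound treatment; growth inhibition vs vehicle ctrl.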

[2] = NCI Yeast Anticancer Drug Screen. Data for the mec2-1 strain (AID 157); conditions: S. cerevisiae mec2-1 strain, at 50.0 µM, active compounds read high
Method in brief: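 Compounds were applied to mec2-1 yeast cells. Their growth was then compared with that of vehicle-treated cultures to give growth inhibition.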

[3] = NCI Yeast Anticancer Drug Screen. Data for the sgs1 mgt1 strain (AID 161);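 further: 0% = growth of cultures given vehicle only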; conditions: S. cerevisiae sgs1 mgt1 strain, at 50.0 µM, active compounds read high
Method in brief: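 This yeast growth screen uses a strain with defined DNA-repair lesions; compound-treated growth is compared with vehicle-treated growth.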

[4] = NCI Yeast Anticancer Drug Screen. Data for the cln2 rad14 strain (AID 165);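 further: 0% = growth equal to vehicle treated cultures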; conditions: S. cerevisiae cln2 rad14 strain, at 50.0 µM, active compounds read high
Method in brief: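 Strain: cln2 rad14 yeast, altered in cell cycle control and DNA damage repair. Read-out: growth inhibition vs vehicle.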

[5] = NCI Yeast Anticancer Drug Screen. Data for the bub3 strain (AID 167); conditions: S. cerevisiae bub3 mutant strain, at 50.0 µM, active compounds read high
Method in brief: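 Yeast carrying a defined mutation is treated with each compound, and growth is compared with that of vehicle-exposed cells to give inhibition.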

[6] = NCI Yeast Anticancer Drug Screen. Data for the mlh1 rad18 strain (AID 175); conditions: S. cerevisiae mlh1 rad18 strain growth inhibition; at 50.0 µM; active compounds read high
Method in brief: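 A repair-deficient yeast strain is exposed to test compound, and growth is scored relative to vehicle-treated controls.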

Measured: growth inhibition

CC(N)(Cc1c[nH]c2ccccc12)C(=O)O (configuration not stated)
inactive: [1] -13.3% | [2] -43.5% | [3] -16.1% | [4] -26.9% | [5] -15.8% | [6] -19.4%

COc1cccc(/C=N/O)c1OC
inactive: [1] 6.75% | [2] 4.25% | [3] 2.6% | [4] 8.55% | [5] -1.85% | [6] 2%

COc1cc(C(=O)O[C@H]2CCC3CCC2N3C)cc(OC)c1OC (some centres not stated)
inactive: [1] -46.4% | [2] -31.7% | [3] -4.05% | [4] -9.45% | [5] -3.85% | [6] -47%

COCCOCCOCCOC(C)=O
inactive: [1] 21.6% | [2] 12.4% | [3] 8.3% | [4] 6.2% | [5] -5.3% | [6] -0.65%

O=C1ON=C(c2ccccc2)/C1=C\C=C\c1ccccc1
inactive: [1] 18.2% | [2] 9.9% | [3] 1.45% | [4] 23.1% | [5] 35.6% | [6] 14.5%

CC1=C(C(=O)Nc2ccccc2)C(c2ccc(C3C(C(=O)Nc4ccccc4)=C(C)NC(C)=C3C(=O)Nc3ccccc3)cc2)C(C(=O)Nc2ccccc2)=C(C)N1
inactive: [3] 53% | [4] 41.5%
active: [1] 70% | [2] 71.6% | [5] 82.5% | [6] 84.8%

CCOC(=O)c1nnc2cc(-c3ccccc3)nn2c1C
inactive: [1] 6.65% | [2] 0.6% | [3] 18.1% | [4] 25.4% | [5] 41.4% | [6] 28.6%

O=C(O)CCCN1CCCCC1
inactive: [1] -22.1% | [2] -32.4% | [3] -30.2% | [4] -4.7% | [5] -63.9% | [6] 8.8%

CC(=O)CC(C)(C)NC(=S)NCCO
inactive: [1] 1.2% | [2] -26.5% | [3] 2% | [4] -29.4% | [5] -8.85% | [6] -13.4%

O=C1c2ccccc2CC12Cc1ccc3c(c1C2=O)CCCC3 (configuration not stated)
inactive: [1] -11.2% | [2] -14.4% | [3] -3.85% | [4] -30.2% | [5] -3.55% | [6] -33.5%

COc1cc(-c2ccc(Nc3ccccc3C(=O)O)c(OC)c2)ccc1Nc1ccccc1C(=O)O
inactive: [1] -4.45% | [2] 0.2% | [3] 1.05% | [4] 8.15% | [5] 3.8% | [6] -11.9%

CN1C(=O)C(CCCN=C(N)N)NC1=S (configuration not stated)
inactive: [1] -13.7% | [2] -2.4% | [3] -6.65% | [4] -12.2% | [5] -2.45% | [6] -13.6%

CN=C(NC(=S)N(C)C)N(C)C
inactive: [1] -4.3% | [2] -6.85% | [3] -9.4% | [4] -7.85% | [5] -14.1% | [6] 2.75%

O=C(/C=C/c1ccccc1)NC(=S)Nc1ccccc1F
inactive: [1] 12.1% | [2] -3.1% | [3] -23.9% | [4] -12.4% | [5] 29.7% | [6] 20.6%

CN(C)CC1CN(C)CC(CN(C)C)C1(O)C(C(=O)N(C)C)c1ccccc1 (configuration not stated)
inactive: [2] 50% | [3] 65.2% | [4] 36.4% | [5] 49.7% | [6] 62.2%
active: [1] 75.2%

CC(=O)Nc1nc(C)c(CCCOc2ccc([N+](=O)[O-])cc2)c(Cl)n1
inactive: [1] 1.65% | [2] 11.4% | [3] 4% | [4] 1.4% | [5] 27.1% | [6] 12.2%

CC(=O)NC(Cc1ccccc1)C(=O)NN (configuration not stated)
inactive: [1] 7.15% | [2] -8.3% | [3] -11.2% | [4] -0.35% | [5] -6.55% | [6] -22.3%

C[Si](C)(C)c1ccc(CC2(Cc3ccc([Si](C)(C)C)cc3)CCNC2)cc1
inactive: [1] -32.9% | [2] -39% | [3] -19.9% | [4] 3.75% | [5] -10.2% | [6] -25.9%

CC(C)(C)NC(=S)NC1CC2CC1C1Cc3ccccc3C21 (configuration not stated)
inactive: [1] 20.6% | [2] -1.45% | [3] 22.9% | [4] -37.5% | [5] 5.8% | [6] 1.9%

C=CCN1C(N)=C(C#N)C(C#N)(C#N)C1CCC (configuration not stated)
inactive: [1] 1.2% | [2] 7.65% | [3] -47.9% | [4] 15.8% | [5] -16.6% | [6] -36.6%

O=C(CCc1ccc(O)c(O)c1)OCCc1ccccc1
active: [1] 89.2% | [2] 89.8% | [3] 90.9% | [4] 88% | [5] 87.5% | [6] 89.2%

O=C1OCCN1N1C(=O)CC2(CCN(Cc3ccccc3)CC2)C1=O
inactive: [1] -10.8% | [2] 3% | [3] -0.95% | [4] 1.15% | [5] 0.25% | [6] -17.8%

CCN1C(NN)=NS(=O)(=O)c2ccccc21
inactive: [1] -31.1% | [2] -7.55% | [3] -15.2% | [4] -19.9% | [5] 8.2% | [6] 10.8%

CC(=O)N/N=C(\N)c1nc2c(n3nc(C)nc13)CCCC2
inactive: [1] -17.6% | [2] -19% | [3] -1.2% | [4] -18.4% | [5] -5.05% | [6] 5.5%

COc1ccc(N=Cc2cc(Cl)cc(Cl)c2OC(=O)c2ccccc2)cc1
inactive: [1] -10.6% | [2] -31.1% | [3] 8.55% | [4] 0.65% | [5] -13.6% | [6] -19.2%

CN(C)S(=O)(=O)C(CO)c1ccccc1 (configuration not stated)
inactive: [1] 5.75% | [2] 12.9% | [3] 6.8% | [4] 3.15% | [5] -5.4% | [6] 10.5%

COc1ccc(-c2cc(-c3ccccc3)nc(/N=C\c3ccccc3)n2)c(O)c1
inactive: [1] -10.7% | [2] -20.4% | [3] -15.5% | [4] -17.9% | [5] -34.7% | [6] -51.2%

COC(=O)c1ccccc1NC(=O)Nc1cccc(Cl)c1C
inactive: [1] 13.8% | [2] -2.25% | [3] 25.2% | [4] 12% | [5] 17.6% | [6] 17.4%

CN(C=O)c1ccc([N+](=O)[O-])cc1
inactive: [1] 7.1% | [2] -6.5% | [3] -7.15% | [4] 5.7% | [5] 1.4% | [6] -3.4%

CCCCCC(Cl)(CC)CCCCC
inactive: [1] -23.4% | [2] -0.6% | [3] -16.6% | [4] -39.7% | [5] 1.45% | [6] -8.85%

CCCC(=O)OCC1OC(n2ccc(N)nc2=O)C(OC(=O)CCC)C1OC(=O)CCC (configuration not stated)
inactive: [1] 18.6% | [2] -22.4% | [3] 36.3% | [4] 17.8% | [5] 10.6% | [6] 8.2%

c1cc(OCCOc2cccc3ocnc23)c2ncoc2c1
inactive: [1] -12.8% | [2] -15.6% | [3] -5.85% | [4] -14.8% | [5] -18.4% | [6] 0.65%

O=[N+]([O-])c1ccc(N=C/C=C/Nc2ccc([N+](=O)[O-])cc2)cc1
inactive: [1] 5% | [2] 0.7% | [3] 10.5% | [4] -8.6% | [5] 6.3% | [6] 20.8%

Oc1ccc2ccccc2c1/C=N\Sc1ccc(Br)cc1
inactive: [1] 35.1% | [2] 37.5% | [3] 64.2% | [4] 28.5% | [5] 32.2% | [6] 49.5%

O=C(/C=C/c1ccccc1Cl)c1ccccc1[N+](=O)[O-]
active: [1] 96% | [2] 97.5% | [3] 97.7% | [4] 94.7% | [5] 96.5% | [6] 95.7%

O=[N+]([O-])c1ccccc1-c1ccccc1CO
inactive: [1] -22% | [2] -19.2% | [3] -41.4% | [4] -23.4% | [5] -18.4% | [6] -28.9%

CCOC(=O)CCCOc1ccccc1
inactive: [1] 24.4% | [2] -2.95% | [3] -9.55% | [4] 7.6% | [5] 16.1% | [6] 19.7%

COc1ccc2nc(NC(=O)Nc3ccc(Cc4ccc(NC(=O)Nc5nc6ccc(OC)cc6s5)cc4)cc3)sc2c1
inactive: [1] -14.4% | [2] -19.6% | [3] -10.3% | [4] 10.3% | [5] -8.65% | [6] -12%

CN(C)CC(O)CNC(=O)Nc1ccccc1 (configuration not stated)
inactive: [1] 0.6% | [2] 14.2% | [3] 12.7% | [4] 0.35% | [5] -0.05% | [6] -42.8%

COc1cc(C2c3cc4c(cc3OC(N3CCCC3)C2C)OCO4)cc(OC)c1OC (configuration not stated)
inactive: [1] 22.4% | [2] -0.5% | [3] -2.9% | [4] 5.75% | [5] 3.1% | [6] 6.55%

c1ccc2c(c1)ncc1cc3c(cc12)[nH]c1ccccc13
inactive: [1] 40.9% | [2] 7.5% | [3] 16.6% | [4] -11.1% | [5] -10.4% | [6] 26.6%

CCOC(=O)NC(C)=O
inactive: [1] -10.4% | [2] -27.9% | [3] 14.1% | [4] -16.3% | [5] -19.3% | [6] -20.8%

— PubChem BioAssay (NCI)
